# Reference: PubChem BioAssay AID1159580 (chemical genetic matrix, 2015)
# The whole screen tested about 5,500 compounds, of which about 2,000 (36%) were called active. Another 18% or so got no clear call; they are omitted. The list shows a part of the results. A number with no mark means an inactive call. Cut-off read from the data, not from the text of the source: active = normalized growth mostly below about 0.91 (no sharp cut-off); inconclusive = no clear call, values can overlap the other calls; inactive = mostly above about 0.92.
# Assay: chemical genetic growth profiling, strain panel (AID 1159580);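 note: tested at 20 µM; growth read once vehicle control cultures reached saturation at 30 °C; 1 = growth at the plate median or of vehicle wells; lower values mean less growth of the strain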
# Settings: S. cerevisiae deletion strains, growth OD
# [1] = locus YAR019C, strain CDC15, hits give low values
# [2] = locus YBL105C, strain PKC1, hits give low values
# [3] = locus YBR135W, strain CKS1, hits give low values
# [4] = locus YBR136W, strain MEC1, hits give low values
# [5] = locus YBR160W, strain CDC28, hits give low values
# [6] = locus YDL017W, strain CDC7, hits give low values
# [7] = locus YDL028C, strain MPS1, hits give low values
# [8] = locus YDL101C, strain DUN1, hits give low values
# [9] = locus YDL108W, strain KIN28, hits give low values
# [10] = locus YDL132W, strain cdc53, hits give low values
# [11] = locus YDL214C, strain PRR2, hits give low values
# [12] = locus YDR052C, strain DBF4, hits give low values
# [13] = locus YDR054C, strain cdc34, hits give low values
# [14] = locus YDR226W, strain ADK1, hits give low values
# [15] = locus YDR477W, strain SNF1, hits give low values
# [16] = locus YER123W, strain YCK3, hits give low values
# [17] = locus YER133W, strain GLC7, hits give low values
# [18] = locus YFL009W, strain cdc4, hits give low values
# [19] = locus YFL029C, strain CAK1, hits give low values
# [20] = locus YFR003C, strain YPI1, hits give low values
# [21] = locus YFR019W, strain FAB1, hits give low values
# [22] = locus YFR028C, strain CDC14, hits give low values
# [23] = locus YGR040W, strain KSS1, hits give low values
# [24] = locus YGR052W, strain FMP48, hits give low values
# [25] = locus YGR092W, strain DBF2, hits give low values
# [26] = locus YHR030C, strain SLT2, hits give low values
# [27] = locus YHR079C, strain IRE1, hits give low values
# [28] = locus YHR082C, strain KSP1, hits give low values
# [29] = locus YHR205W, strain SCH9, hits give low values
# [30] = locus YIL147C, strain SLN1, hits give low values
# [31] = locus YJL095W, strain BCK1, hits give low values
# [32] = locus YJL128C, strain PBS2, hits give low values
# [33] = locus YJL157C, strain FAR1, hits give low values
# [34] = locus YJR016C, strain ILV3, hits give low values
# [35] = locus YJR066W, strain TOR1 (second series), hits give low values
# [36] = locus YJR066W, strain TOR1, hits give low values
# [37] = locus YKL048C, strain ELM1, hits give low values
# [38] = locus YKL067W, strain YNK1, hits give low values
# [39] = locus YKL101W, strain HSL1, hits give low values
# [40] = locus YKL193C, strain SDS22, hits give low values
# [41] = locus YKL203C, strain TOR2, hits give low values
# [42] = locus YLR113W, strain HOG1, hits give low values
# [43] = locus YLR133W, strain CKI1, hits give low values
# [44] = locus YLR403W, strain SFP1, hits give low values
# [45] = locus YML070W, strain DAK1, hits give low values
# [46] = locus YMR001C, strain CDC5, hits give low values
# [47] = locus YMR205C, strain PFK2 (second series), hits give low values
# [48] = locus YMR277W, strain FCP1, hits give low values
# [49] = locus YNL006W, strain LST8, hits give low values
# [50] = locus YNL020C, strain ARK1, hits give low values
# [51] = locus YNL161W, strain CBK1, hits give low values
# [52] = locus YNL183C, strain NPR1, hits give low values
# [53] = locus YNL207W, strain RIO2, hits give low values
# [54] = locus YNL222W, strain SSU72, hits give low values
# [55] = locus YNL307C, strain MCK1 (second series), hits give low values
# [56] = locus YOL078W, strain AVO1, hits give low values
# [57] = locus YOL136C, strain PFK27, hits give low values
# [58] = locus YOR061W, strain CKA2, hits give low values
# [59] = locus YOR119C, strain RIO1, hits give low values
# [60] = locus YOR231W, strain MKK1, hits give low values
# [61] = locus YOR329C, strain SCD5, hits give low values
# [62] = locus YPL031C, strain PHO85, hits give low values
# [63] = locus YPL153C, strain RAD53, hits give low values
# [64] = locus YPL204W, strain HRR25, hits give low values
# [65] = locus YPL209C, strain IPL1, hits give low values
# [66] = locus YPL256C, strain CLN2, hits give low values
# [67] = locus YPR025C, strain CCL1, hits give low values
# [68] = locus YPR106W, strain ISR1, hits give low values
# [69] = locus YPR111W, strain DBF20, hits give low values
# [70] = strain NNK1, hits give low values
# [71] = strain TSCII, hits give low values
compound,measurement,setting,value
COc1c(Br)csc1C(=O)O/N=C(/N)c1cc(C(F)(F)F)cc(C(F)(F)F)c1,normalized growth,[1],0.994
same,normalized growth,[2],0.981
same,normalized growth,[3],0.99
same,normalized growth,[4],0.988
same,normalized growth,[5],0.979
same,normalized growth,[6],0.985
same,normalized growth,[7],0.988
same,normalized growth,[8],0.954
same,normalized growth,[9],0.987
same,normalized growth,[10],0.989
same,normalized growth,[11],1.05
same,normalized growth,[12],0.99
same,normalized growth,[13],0.989
same,normalized growth,[14],0.986
same,normalized growth,[15],1.05
same,normalized growth,[16],0.999
same,normalized growth,[17],1.03
same,normalized growth,[18],0.995
same,normalized growth,[19],0.96
same,normalized growth,[20],0.988
same,normalized growth,[21],1
same,normalized growth,[22],0.987
same,normalized growth,[23],1.06
same,normalized growth,[24],1.1
same,normalized growth,[25],1
same,normalized growth,[26],1.1
same,normalized growth,[27],1.07
same,normalized growth,[28],1.14
same,normalized growth,[29],1.03
same,normalized growth,[30],0.993
same,normalized growth,[31],1.09
same,normalized growth,[32],0.956
same,normalized growth,[33],1.01
same,normalized growth,[34],0.979
same,normalized growth,[35],0.99
same,normalized growth,[36],1.15
same,normalized growth,[37],1.01
same,normalized growth,[38],1.01
same,normalized growth,[39],1.05
same,normalized growth,[40],0.987
same,normalized growth,[41],1.14
same,normalized growth,[42],1.02
same,normalized growth,[43],1.03
same,normalized growth,[44],1.05
same,normalized growth,[45],1.04
same,normalized growth,[46],0.989
same,normalized growth,[47],0.999
same,normalized growth,[48],0.99
same,normalized growth,[49],0.995
same,normalized growth,[50],1.03
same,normalized growth,[51],0.982
same,normalized growth,[52],1.03
same,normalized growth,[53],0.989
same,normalized growth,[54],0.985
same,normalized growth,[55],1.05
same,normalized growth,[56],0.986
same,normalized growth,[57],1.03
same,normalized growth,[58],0.97
same,normalized growth,[59],1.13
same,normalized growth,[60],1.03
same,normalized growth,[61],0.995
same,normalized growth,[62],1.06
same,normalized growth,[63],1.04
same,normalized growth,[64],1.07
same,normalized growth,[65],0.985
same,normalized growth,[66],1.01
same,normalized growth,[67],0.987
same,normalized growth,[68],0.967
same,normalized growth,[69],0.964
same,normalized growth,[70],1
same,normalized growth,[71],0.993
Cc1cc(/C(N)=N\OC(=O)C(C)(C)C)cc(/C(N)=N\OC(=O)C(C)(C)C)c1,normalized growth,[1],0.977
same,normalized growth,[2],0.985
same,normalized growth,[3],0.992
same,normalized growth,[4],0.969
same,normalized growth,[5],0.98
same,normalized growth,[6],0.989
same,normalized growth,[7],0.949
same,normalized growth,[8],0.985
same,normalized growth,[9],0.983
same,normalized growth,[10],0.987
same,normalized growth,[11],0.968
same,normalized growth,[12],0.996
same,normalized growth,[13],0.985
same,normalized growth,[14],0.979
same,normalized growth,[15],0.991
same,normalized growth,[16],0.974
same,normalized growth,[17],0.977
same,normalized growth,[18],0.982
same,normalized growth,[19],0.986
same,normalized growth,[20],0.989
same,normalized growth,[21],0.979
same,normalized growth,[22],0.983
same,normalized growth,[23],0.979
same,normalized growth,[24],1.02
same,normalized growth,[25],1.02
same,normalized growth,[26],0.904
same,normalized growth,[27],1.02
same,normalized growth,[28],1.06
same,normalized growth,[29],0.974
same,normalized growth,[30],0.964
same,normalized growth,[31],0.992
same,normalized growth,[32],0.937
same,normalized growth,[33],1
same,normalized growth,[34],0.993
same,normalized growth,[35],0.962
same,normalized growth,[36],1
same,normalized growth,[37],0.987
same,normalized growth,[38],0.953
same,normalized growth,[39],0.954
same,normalized growth,[40],0.983
same,normalized growth,[41],1.08
same,normalized growth,[42],0.858 (active)
same,normalized growth,[43],1
same,normalized growth,[44],0.997
same,normalized growth,[45],0.966
same,normalized growth,[46],0.969
same,normalized growth,[47],0.991
same,normalized growth,[48],0.972
same,normalized growth,[49],0.984
same,normalized growth,[50],0.989
same,normalized growth,[51],0.988
same,normalized growth,[52],1.03
same,normalized growth,[53],0.989
same,normalized growth,[54],0.979
same,normalized growth,[55],0.947
same,normalized growth,[56],0.992
same,normalized growth,[57],0.962
same,normalized growth,[58],1
same,normalized growth,[59],1.03
same,normalized growth,[60],1
same,normalized growth,[61],0.99
same,normalized growth,[62],0.997
same,normalized growth,[63],0.965
same,normalized growth,[64],0.969
same,normalized growth,[65],0.991
same,normalized growth,[66],0.922
same,normalized growth,[67],0.989
same,normalized growth,[68],0.978
same,normalized growth,[69],0.954
same,normalized growth,[70],0.982
same,normalized growth,[71],0.967
Cn1ncc(C(=O)O/N=C(/N)c2cc(C(F)(F)F)cc(C(F)(F)F)c2)c1-n1cccc1,normalized growth,"locus YAL013W, strain DEP1, hits give low values",1.02
same,normalized growth,"locus YBR229C, strain ROT2, hits give low values",1.01
same,normalized growth,[8],1.01
same,normalized growth,"locus YDL134C, strain PPH21, hits give low values",1.02
same,normalized growth,"locus YDR150W, strain NUM1, hits give low values",0.963
same,normalized growth,"locus YEL061C, strain CIN8, hits give low values",0.999
same,normalized growth,"locus YGR078C, strain PAC10, hits give low values",1
same,normalized growth,[26],0.972
same,normalized growth,"locus YHR087W, strain rtc3, hits give low values",0.996
same,normalized growth,"locus YJR043C, strain POL32, hits give low values",0.999
same,normalized growth,"locus YJR075W, strain HOC1, hits give low values",0.972
same,normalized growth,"locus YKL190W, strain CNB1, hits give low values",1.01
same,normalized growth,"locus YLR039C, strain RIC1, hits give low values",0.958
same,normalized growth,"locus YLR058C, strain SHM2 (second series), hits give low values",1
same,normalized growth,"locus YLR085C, strain ARP6, hits give low values",0.984
same,normalized growth,"locus YLR262C, strain YPT6, hits give low values",1.03
same,normalized growth,"locus YML094W, strain GIM5, hits give low values",0.988
same,normalized growth,"locus YMR219W, strain ESC1, hits give low values",1
same,normalized growth,"locus YMR263W, strain SAP30, hits give low values",0.934
same,normalized growth,"locus YMR307W, strain GAS1, hits give low values",1.03
same,normalized growth,"locus YNL153C, strain GIM3, hits give low values",0.996
same,normalized growth,"locus YNL298W, strain CLA4 (second series), hits give low values",1.02
same,normalized growth,"locus YNL322C, strain KRE1, hits give low values",0.991
same,normalized growth,"locus YNR030W, strain Alg12, hits give low values",1.02
same,normalized growth,"locus YOL006C, strain TOP1, hits give low values",0.98
same,normalized growth,"locus YPL055C, strain LGE1, hits give low values",0.88
same,normalized growth,"locus YPL241C, strain CIN2, hits give low values",0.935
same,normalized growth,"locus YPR135W, strain CTF4, hits give low values",0.961
